# Results: the supplement of paper PMC7057948, “A genome-wide approach for identification and characterisation of metabolite-inducible systems” (Nature Communications, 2020)
# System: BadR/P_H16_RS27200 cyclohexanecarboxylate biosensor (pEH159)
# Assay: relative induction of RFP reporter vs primary effector (background-corrected); higher = stronger activation of the biosensor
# Conditions: inducer concentration 5 mM; 6 h; Cupriavidus necator H16; minimal medium + 0.4% gluconate
# Description: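 C. necator H16 strains, each carrying one of 21 transcription factor/inducible promoter–mRFP biosensor plasmids, were grown in minimal medium in 96-well plates (robotic platform). Each was exposed to 46 structurally or metabolically related compounds at 5 mM at 30 °C. OD-normalised RFP fluorescence was read 6 h later and expressed as relative induction (%) = 100 × (FL compound − FL uninduced)/(FL primary inducer − FL uninduced); mean of n=4.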
# 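Also: RFP excited at 585 nm with emission read at 620 nm, culture medium blanks subtracted from fluorescence and absorbance prior to normalisation.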
row,SMILES,relative induction of RFP reporter [%]
1,O=C(O)CNC(=O)c1ccccc1 [N-benzoylglycine],-0.675
2,O=C(O)c1ccc(O)cc1 [4-hydroxybenzoate],0.236
3,Oc1ccccc1 [phenol],-0.423
4,C[C@@H](O)C(=O)O [D-lactate],-0.262
5,O=C(O)CC(=O)C(=O)O [oxaloacetate],-0.113
6,N[C@@H](CC(=O)O)C(=O)O [L-aspartate],-0.282
7,C[C@H](O)C(=O)O [L-lactate],0.636
8,Oc1ccccc1O [catechol],1.99
9,O=C(O)[C@@H](O)[C@@H](O)[C@H](O)[C@@H](O)C(=O)O [glucarate],-0.576
10,NC(=O)CC[C@H](N)C(=O)O [L-glutamine],-0.359
11,"O=C(O)/C=C\C=C/C(=O)O [cis,cis-muconate]",-0.641
12,CCCC(=O)O [butyric acid],0.491
13,O=C(O)CCC(=O)O [succinate],-0.371
14,O=C(O)C(O)c1ccccc1 (stereo not given) [mandelic acid],0.747
15,CC(N)CC(=O)O (stereo not given) [3-aminobutanoate],-0.361
16,Cn1cnc2c1c(=O)[nH]c(=O)n2C [theobromine],0.638
17,CCC(=O)O [propanoate],-0.236
18,Oc1cccc(O)c1 [resorcinol],0.33
19,O=C(O)C1CCCC1 [cyclopentane-1-carboxylate],10.9
20,O=C(O)c1cc(=O)c2ccccc2[nH]1 [kynurenate],-0.549

row,SMILES,relative induction of RFP reporter [%]
1,Cn1c(=O)c2c(ncn2C)n(C)c1=O [caffeine],-0.151
2,O=C(O)C1=CCCCC1 [cyclohexene-1-carboxylate],80.5
3,NCCc1ccc(O)c(O)c1 [dopamine],1.95
4,O=c1[nH]cnc2nc[nH]c12 [hypoxanthine],-0.186
5,O=CC(=O)O [glyoxylate],-0.137
6,O=C(O)C(O)C(=O)O [tartronic acid],-0.292
7,O=c1cc[nH]c(=O)[nH]1 [uracil],-0.342
8,CC(=O)CCC(=O)O [levulinic acid],0.15
9,N[C@@H](Cc1c[nH]c2ccccc12)C(=O)O [L-tryptophan],-0.253
10,O=C(O)c1cccnc1 [nicotinate],-0.229
11,O=S(=O)(O)CCO [isethionate],0.494
12,O=C(O)CC(CC(=O)O)C(=O)O [tricarballylate],-0.288
13,NCC(=O)O [glycine],-0.419
14,"O=C(O)c1c(O)cccc1O [2,6-dihydroxybenzoate]",0.241
15,O=C(O)C[C@H](O)C(=O)O [L-malate],-0.0424
16,C[C@H](N)C(=O)O [L-alanine],-0.206
17,O=C(O)/C=C/C(=O)O [fumarate],-0.161
18,"NC(C(=O)O)c1ccccc1 (racemic) [D,L-2-phenylglycine]",-0.673
19,NCCS(=O)(=O)O [taurine],-0.635
20,Oc1ccc(O)cc1 [hydroquinone],4.02
